The values that follow come from PubChem BioAssay (NCATS).

Inconclusive results are not listed. The source made the active and inactive calls. The call rests on the fitted dose curve; in most records, active means well fitted inhibition curve with a large enough effect; inconclusive means small, poorly fitted or top-dose-only effect; inactive means flat fitted curve, though single readings scatter.
On the % scale 0 is the no-effect control and ±100 the full control effect.

For the assay, the target named is Calcium and integrin-binding protein 1 (Homo sapiens) (UniProt Q99828). Description: Primary qHTS for Identification of Calcium Integrin Binding Protein 1 (CIB1) Competitor (AID 1508620).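 Further: GST tagged CIB1 binding a fluorescein labelled alphaIIb integrin peptide tracer; top concentration of the series differs between compounds.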 Particulars: CIB1-GST / FITC-alphaIIb peptide fluorescence polarization; series mostly up to 114 µM; activity change, negative = inhibition: at the top concentration. In short, it runs like this: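 CIB1-GST (1 uM final) and compound incubated 15 min at room temperature before adding FITC-alphaIIb peptide tracer (100 nM final). Competition for binding read by fluorescence polarization (ex 480, em 540) after another 15 min at room temperature.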
Chain of Calcium and integrin-binding protein 1 (Homo sapiens) (Q99828 whole entry, looked up): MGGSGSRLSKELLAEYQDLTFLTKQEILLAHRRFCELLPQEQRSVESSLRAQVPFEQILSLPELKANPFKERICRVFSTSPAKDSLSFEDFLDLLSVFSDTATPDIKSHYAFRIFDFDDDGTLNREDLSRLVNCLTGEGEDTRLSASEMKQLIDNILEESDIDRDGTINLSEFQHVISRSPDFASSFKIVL
Regarding `COc1ccccc1NS(=O)(=O)c1ccc2c(c1)CCC(=O)N2`, the “activity change, negative = inhibition” value is 1.28% (inactive).

Regarding `CC1(C)CC(=O)C2=C(C1)NC(Nc1nc3ccccc3o1)=NC21CCCCC1`, the “activity change, negative = inhibition” value was -4.19% (inactive).

On to `O=C(CSc1nnc(-c2cccc([S+](=O)([O-])N3CCCC3)c2)n1-c1ccccc1)Nc1cccc(F)c1`, for which the “activity change, negative = inhibition” value is 3.76% (inactive).

As to `N=c1c2c(ncn1-c1ccccc1)Oc1ccc3ccccc3c1C2c1ccc2c(c1)OCCO2` (stereo not given), the “activity change, negative = inhibition” value was 56.6% (inactive).

Consider `O=[S+]([O-])(c1ccc2c(c1)OCCO2)N1CCN([S+](=O)([O-])c2c(F)cc(O)cc2F)CC1`, for which the “activity change, negative = inhibition” value was -0.145% (inactive).

`Cn1nnnc1Sc1ncnc2scc(-c3cccc(C(F)(F)F)c3)c12`: the “activity change, negative = inhibition” value is -3.32% (inactive).

As to `Cc1cc(C)nc(NC(=S)N2CCN(c3cc(Cl)cc(Cl)c3)CC2)c1`, the “activity change, negative = inhibition” value was -8.39% (inactive).

Turning to `O=S(=O)(c1ccc2c(c1)OCCO2)N1CCN(S(=O)(=O)c2ccccc2Cl)CC1`, the “activity change, negative = inhibition” value is -1.87% (inactive).

In the case of `Cc1cccc(CNc2ncnc3ccc(-c4cccc(Cl)c4)cc23)c1`, the “activity change, negative = inhibition” value was -1.97% (inactive).

Turning to `Cc1ccc2nc3sc(C(=O)NC4CCC(O)CC4)cc3cc2c1` (stereo not given), the “activity change, negative = inhibition” value is -0.684% (inactive).

With `Cc1cc(NS(=O)(=O)c2ccc3c(c2)CCC(=O)N3)ccc1Cl`, the “activity change, negative = inhibition” value is -8.29% (inactive).

Consider `Cc1ccc(N2CCC(CNc3nc(-c4ccccc4C(C)C)ncc3C)CC2)cn1`, for which the “activity change, negative = inhibition” value was 0.371% (inactive).

In the case of `Fc1cccc(CNc2ncnc3ccc(-c4ccccc4Cl)cc23)c1`, the “activity change, negative = inhibition” value was 5.69% (inactive).

For `Cc1ccc(CN(C)c2ncnc3ccc(-c4ccc(C(=O)O)o4)cc23)o1`, the “activity change, negative = inhibition” value is 1.6% (inactive).

On to `O=C1c2ccccc2C(=O)N1Cc1ccncc1`, for which the “activity change, negative = inhibition” value is 5.81% (inactive).

On to `O=C(/C=C/c1ccccc1Cl)Nc1cccc([S+](=O)([O-])Nc2ccccc2F)c1`, for which the “activity change, negative = inhibition” value is 7.32% (inactive).

On to `COc1cc(OC)cc(C2=Nn3c(nnc3-c3ccccc3O)SC2)c1`, for which the “activity change, negative = inhibition” value is -5.14% (inactive).

Consider `O=c1c2ccccc2nc2sc(Nc3cccc(Br)c3)nn12`, for which the “activity change, negative = inhibition” value was 4.11% (inactive).

On to `CN1CCN(c2cccc(Nc3nn4c(=O)c5ccc(C(F)(F)F)cc5nc4s3)c2)CC1`, for which the “activity change, negative = inhibition” value is -9.81% (inactive).

`Cc1cc(NS(=O)(=O)c2ccc(NS(=O)(=O)Cc3ccc(Cl)c(Cl)c3)cc2)no1`: the “activity change, negative = inhibition” value is -11.3% (inactive).
